The nature of assay [1]: antimalarial activity against Dd2 strain (AID 2302;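 active means growth inhibition above 50% at the single 2 µM test dose, taken to imply half-maximal potency below 2 µM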;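 further: 0% = DMSO untreated growth and 100% = chloroquine plus artemisinin killed control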). Conditions: P. falciparum Dd2 in RBCs, LDH growth readout, 72 h; at 2 µM; active compounds read high.
Assay [2] is described as follows: human hepatoma cell viability loss – ATP luminescence, cytotoxicity control for P. falciparum antimalarial project, primary screen (AID 2303;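 active means inhibition above 50%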;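 further: 0% = DMSO wells and 100% = digitonin-killed cells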). Conditions: HepG2 viability, 24-48 h, at 10 µM, active compounds read high.
Assay [3] concerns the target L-lactate dehydrogenase (Plasmodium falciparum (isolate CDC / Honduras)) (UniProt Q27743). Nature of the assay: PfLDH activity inhibition – cell lysate, 3D7 strain, counter-screen for P. falciparum growth inhibition project (AID 2304; call rule not given here;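 further: 0% = vehicle and 100% = reference inhibitor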). Conditions: P. falciparum 3D7 crude extract, LDH APAD/NBT absorbance; at 2 µM; active compounds read high. (The purpose of a counterscreen is to sort out artefacts and off-target activity.)

A short description of assay [4]: inhibition of 3D7 malaria parasite growth – strain 3D7 (AID 2306; call rule not given here;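 further: 0% = DMSO wells and 100% = chloroquine plus artemisinin control wells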). Conditions: P. falciparum 3D7 erythrocytic growth, LDH absorbance, 72 h; at 2 µM; active compounds read high.
The target of assay [5] is Protein kinase 7 (PK7), Plasmodium falciparum 3D7 (PF3D7_0213400) (UniProt Q7YTF7). Description: inhibition of Plasmodium PK7 catalytic activity – biochemical, TCAMS antimalarial set, Kinase-Glo luminescence (AID 1159587; call rule not given here). Conditions: recombinant PfPK7, Kinase-Glo ATP depletion luminescence.
Protein kinase 7 (PK7), Plasmodium falciparum 3D7 (PF3D7_0213400), sequence (Q7YTF7 1-343): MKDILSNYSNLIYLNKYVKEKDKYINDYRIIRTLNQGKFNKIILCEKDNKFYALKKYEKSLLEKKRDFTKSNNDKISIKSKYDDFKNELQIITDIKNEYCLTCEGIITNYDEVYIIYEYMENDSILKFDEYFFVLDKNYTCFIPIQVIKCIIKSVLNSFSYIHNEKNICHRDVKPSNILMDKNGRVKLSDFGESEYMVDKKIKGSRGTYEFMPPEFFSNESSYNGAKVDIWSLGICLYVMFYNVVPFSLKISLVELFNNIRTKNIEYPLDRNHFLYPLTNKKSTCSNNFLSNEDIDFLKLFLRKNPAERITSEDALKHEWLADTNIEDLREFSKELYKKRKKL
The test system of another assay is F380Y. Description: BK channel mutant inhibitors and activators – cell-based, U2OS BacMam, thallium flux, beta subunits, selectivity assay, profiling panel (AID 1259406).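 Further: initial slope of Thallos dye fluorescence rise after thallium is added; log ratio against the mean of 0.3% DMSO vehicle wells on the same plate.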 Conditions: U2OS BacMam BK variants, at 30 µM.
A further assay relates to F380Y/beta1. The assay is described as above. Conditions: U2OS BacMam BK variants, at 30 µM.
A further assay has as its system F380Y/beta2Delta. Described as above. The note with it: U2OS BacMam BK variants, at 30 µM.
Another assay has as its system F380Y/beta4. The description is as above. The note with it: U2OS BacMam BK variants, at 30 µM.
For assay [6], the target named is Calcium-activated potassium channel subunit alpha-1 (Homo sapiens) + Leucine-rich repeat-containing protein 26 (Homo sapiens) (UniProt Q12791+Q2I0M4). The description is as above. Conditions: U2OS BacMam BK variants, F380Y/Slo1WT/gamma1, at 30 µM.
Calcium-activated potassium channel subunit alpha-1 (Homo sapiens) + Leucine-rich repeat-containing protein 26 (Homo sapiens), sequence (Q2I0M4 whole entry, looked up, one chain of several): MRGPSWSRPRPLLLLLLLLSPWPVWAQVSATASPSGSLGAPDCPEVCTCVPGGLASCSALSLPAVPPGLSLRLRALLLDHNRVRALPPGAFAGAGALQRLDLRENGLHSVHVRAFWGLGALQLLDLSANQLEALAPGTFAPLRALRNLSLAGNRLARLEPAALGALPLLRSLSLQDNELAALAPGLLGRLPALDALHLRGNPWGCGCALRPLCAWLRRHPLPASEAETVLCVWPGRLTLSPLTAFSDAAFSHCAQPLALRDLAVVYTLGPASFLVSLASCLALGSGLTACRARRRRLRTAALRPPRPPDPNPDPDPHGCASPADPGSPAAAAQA
The test system of a further assay is R275C. Described as above. The note with it: U2OS BacMam BK variants, at 30 µM.
In a further assay the test system is R275C/beta1. The assay is described as above. The note with it: U2OS BacMam BK variants, at 30 µM.
A further assay relates to R275C/beta2Delta. Described as above. The note with it: U2OS BacMam BK variants, at 30 µM.
The subject of another assay is R275C/beta4. Described as above. The note with it: U2OS BacMam BK variants, at 30 µM.
Another assay has as its system R275C/Slo1WT/beta2. Described as above. The note with it: U2OS BacMam BK variants, at 30 µM.

Unmarked numbers belong to inactive results. Activity calls are given as the source filed them.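 How the source made its calls, unless noted: active means thallium flux through the channel raised or lowered by more than 3 SD from vehicle-only wells, actives on both sides; inactive means the rest.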

L-lactate dehydrogenase (Plasmodium falciparum (isolate CDC / Honduras)), sequence (Q27743 whole entry, looked up): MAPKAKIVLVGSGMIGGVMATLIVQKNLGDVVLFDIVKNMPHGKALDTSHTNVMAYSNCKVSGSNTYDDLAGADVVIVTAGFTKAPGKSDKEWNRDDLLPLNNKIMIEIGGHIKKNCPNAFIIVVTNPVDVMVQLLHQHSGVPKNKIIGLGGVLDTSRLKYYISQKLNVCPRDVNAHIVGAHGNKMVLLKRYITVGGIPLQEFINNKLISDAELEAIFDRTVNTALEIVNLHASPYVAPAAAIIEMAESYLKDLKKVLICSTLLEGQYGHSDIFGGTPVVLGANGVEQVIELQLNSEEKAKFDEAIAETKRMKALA

For `O=C(Nc1cccc(-c2nn3ccccc3c2-c2ccnc(Nc3ccc(NCCCN4CCOCC4)c(F)c3)n2)c1)c1c(F)cccc1F`, the growth inhibition is 97% (active) in assay [1] and 100% (active) in assay [4]. For the same compound, the inhibition (commonly the relative decrease from the control value, in per cent) in assay [2] was 86% (active); in assay [3] it was 0%. In assay [5], the result was inactive.

In the case of `O=C(CSCc1csc2ccccc12)NCc1ccc2c(c1)OCO2`, the log fold change Tl+ flux in the assay on F380Y is -0.00508; with F380Y/beta1, -0.0221; in the assay with F380Y/beta2Delta it was -0.0281; in the assay with F380Y/beta4, -0.0396; in assay [6], -0.13 (active); in the assay with R275C, -0.0377. Besides, the log fold change Tl+ flux with R275C/beta1 was -0.0155; in the assay on R275C/beta2Delta, -0.0321; with R275C/beta4, -0.0151; in the assay with R275C/Slo1WT/beta2 it was -0.0571.

Regarding `Cc1ccccc1S(=O)(=O)NCc1ccc(N2CCN(C)CC2)cc1`, the log fold change Tl+ flux was -0.0156 in the assay on F380Y; -0.00969 in the assay on F380Y/beta1; 0.0214 in the assay with F380Y/beta2Delta; 0.0231 in the assay with F380Y/beta4; 0.0153 in assay [6]; -0.00175 with R275C. Further, the log fold change Tl+ flux was 0.0272 with R275C/beta1, 0.0013 with R275C/beta2Delta, 0.0244 with R275C/beta4 and -0.0187 with R275C/Slo1WT/beta2.

On to `Cc1c(Br)sc2sc(-c3ccnc(SCc4ccccc4)n3)c(C)c12`, for which the log fold change Tl+ flux with F380Y was -0.00256; with F380Y/beta1, -0.0227; in the assay on F380Y/beta2Delta, -0.00739; in the assay with F380Y/beta4, -0.0356; in assay [6], 0.0451; in the assay with R275C, -0.000555. For the same compound, the log fold change Tl+ flux in the assay with R275C/beta1 is -0.0282; in the assay on R275C/beta2Delta, 0.0157; in the assay with R275C/beta4 it was -0.00767; with R275C/Slo1WT/beta2, -0.00994.

With `CC(=O)Nc1cccc(Nc2nccc(-c3c(-c4cccc(NC(=O)c5c(F)cccc5F)c4)nn4ncccc34)n2)c1`, the growth inhibition is 51% (active) in [1] and 96% (active) in assay [4]. Also, the inhibition in assay [2] was 83% (active); in assay [3], 5%. Further, in assay [5], the result was inactive.

For the compound `COC(=O)c1ccc(S(=O)(=O)NNc2ncnc3cc(C(C)(C)C)sc23)n1C`, the log fold change Tl+ flux in the assay with F380Y is 0.00239; in the assay on F380Y/beta1 it was 0.00797; in the assay on F380Y/beta2Delta, 0.0347; in the assay with F380Y/beta4, 0.0667; in [6] it was 0.00885; in the assay with R275C, 0.0131. The log fold change Tl+ flux with R275C/beta1 is -0.027; in the assay on R275C/beta2Delta, 0.00378; in the assay on R275C/beta4 it was -0.0156; in the assay on R275C/Slo1WT/beta2, 0.0399.

Regarding `Clc1ccc(Sc2cn[nH]c2-c2ccc3c(c2)OCCO3)cc1`, the log fold change Tl+ flux was -0.025 in the assay with F380Y; -0.0285 in the assay with F380Y/beta1; -0.0116 in the assay with F380Y/beta2Delta; 0.0103 in the assay on F380Y/beta4; -0.102 in [6]; 0.0336 in the assay on R275C. The log fold change Tl+ flux in the assay on R275C/beta1 was -0.00464; in the assay with R275C/beta2Delta, -0.0611; with R275C/beta4 it was -0.0292; in the assay on R275C/Slo1WT/beta2, -0.0512.

As for `CS(=O)(=O)Cc1ccc(Nc2nccc(-c3c(-c4cccc(NC(=O)c5c(F)cccc5F)c4)nn4ccccc34)n2)cc1`, the results for the growth inhibition in [1] and in assay [4] were 75% (active) and 99% (active), respectively. The inhibition in assay [2] was 78% (active); in assay [3], 0%. Also, the outcome in assay [5] was inactive.

`CS(=O)(=O)C(C#N)=NNc1ccc(OC(F)(F)F)cc1`: the log fold change Tl+ flux in the assay with F380Y was 0.0798; in the assay with F380Y/beta1, 0.148 (active); with F380Y/beta2Delta, 0.0975; in the assay with F380Y/beta4, 0.0278; in assay [6], 0.0802; with R275C it was 0.0522. The log fold change Tl+ flux is 0.0751 in the assay with R275C/beta1, 0.119 (active) in the assay with R275C/beta2Delta, 0.0407 with R275C/beta4 and -0.0347 with R275C/Slo1WT/beta2.

`O=c1c(Cl)c(N2CCOCC2)cnn1-c1cnc2ccccc2n1`: the log fold change Tl+ flux was -0.0015 in the assay on F380Y; 0.00611 with F380Y/beta1; 0.0635 with F380Y/beta2Delta; 0.0417 with F380Y/beta4; 0.0667 in [6]; 0.00311 in the assay on R275C. For the same compound, the log fold change Tl+ flux in the assay on R275C/beta1 is -0.0364; in the assay on R275C/beta2Delta it was 0.032; in the assay with R275C/beta4, -0.0173; in the assay on R275C/Slo1WT/beta2, 0.0145.

`O=C1CSCC(=O)N1c1csc(C(F)(F)F)c1-c1ccccc1`: the log fold change Tl+ flux in the assay on F380Y was -0.0223; in the assay with F380Y/beta1, 0.0869 (active); in the assay with F380Y/beta2Delta, -0.00325; in the assay on F380Y/beta4, 0.0035; in assay [6] it was 0.0169; with R275C, 0.0132. In addition, the log fold change Tl+ flux in the assay on R275C/beta1 was 0.122 (active); with R275C/beta2Delta it was 0.0241; in the assay with R275C/beta4 it was 0.11 (active); with R275C/Slo1WT/beta2, -0.00785.

On to `Cc1onc(-c2c(Cl)cccc2Cl)c1C(=O)NOC(=O)c1cccs1`, for which the log fold change Tl+ flux in the assay on F380Y is 0.00334; in the assay with F380Y/beta1, 0.0153; in the assay on F380Y/beta2Delta it was 0.0189; in the assay with F380Y/beta4 it was 0.0829; in assay [6], -0.0657; with R275C, -0.0156. The log fold change Tl+ flux is 0.0266 in the assay with R275C/beta1, 0.0291 in the assay on R275C/beta2Delta, 0.0618 in the assay on R275C/beta4 and -0.0647 in the assay with R275C/Slo1WT/beta2.

As for `O=C(Nc1ccc(F)cc1)N1CCN(Cc2ccccc2)CC1`, the log fold change Tl+ flux was 0.0438 in the assay with F380Y; 0.00516 with F380Y/beta1; 0.00491 with F380Y/beta2Delta; 0.032 in the assay on F380Y/beta4; 0.0285 in assay [6]; 0.0233 in the assay with R275C. The log fold change Tl+ flux is 0.0689 with R275C/beta1, -0.00966 in the assay on R275C/beta2Delta, 0.0882 (active) in the assay with R275C/beta4 and 0.000608 with R275C/Slo1WT/beta2.

For `CCc1ccc(C(=O)Nc2cccc(S(N)(=O)=O)c2)cc1`, the log fold change Tl+ flux in the assay with F380Y is -0.0133; with F380Y/beta1 it was -0.00607; in the assay with F380Y/beta2Delta, -0.0279; with F380Y/beta4, 0.0112; in assay [6], 0.028; in the assay on R275C it was -0.00467. Further, the log fold change Tl+ flux in the assay on R275C/beta1 is -0.00416; with R275C/beta2Delta, -0.0306; with R275C/beta4, 0.0218; in the assay with R275C/Slo1WT/beta2, 0.0201.

For the origin of these results see PubChem BioAssay.
